In the supplement of paper PMC10849652:
Targets with a hit are over-represented here; the source holds about 7,900 in all. About 0.6% of all pairs of compound and target were hits.

What was measured:
Experiment in all cases: log2 fold change, soluble protein after heating vs DMSO (PISA); higher = thermal stabilisation; K562 cells, 10 uM, 30 min; active = over 0.2 and 3.5 SD of the protein, either way, in both replicates (recomputed)
erlotinib = compound: C#Cc1cccc(Nc2ncnc3cc(OCCOC)c(OCCOC)cc23)c1 [erlotinib]
Method in brief: (§1)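 K562 cells at 2×10^6 cells/mL were exposed to 10 μM compound for 30 min, then aliquots were heated for 3 min across 48°C-58°C, pooled, and extracted in PBS containing 0.5% NP-40 at 4°C. The supernatant after 21,000xg for 90 min was taken as soluble protein and measured by TMTpro 16plex LC-MS/MS with channel sums equalised. Thermal stability is reported relative to control samples, with values from duplicates. Fold changes are given on a log2 scale.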

[1] = compound: C/C(=N\NC(=O)C1=CC(=CC=C1)S(=O)(=O)N2CCOCC2)/C3=C(C=CC(=C3)Cl)O
Method in brief: as §1

[2] = compound: C1=CC(=C(C=C1Cl)C2=NC3=NC=CN=C3C(=N2)NC4=CC=NC=C4)F
Method in brief: as §1

[3] = compound: C1=CC(=CC=C1C2=NC3=C(N2)C=C(C=C3)C(=O)N)OC4=CC=C(C=C4)Cl
Method in brief: as §1

[4] = compound: C1=CC2=C(C=CC(=C2)/C=C\3/C(=O)NC(=NCC4=CC=CS4)S3)N=C1
Method in brief: as §1

[5] = compound: C1=CC2=NC=CN=C2C=C1/C=C/3\C(=O)NC(=O)S3
Method in brief: as §1

[6] = compound: C1=CC=C(C=C1)C2=NC(=C(N2)C3=CC=NC=C3)C4=CC(=C(C=C4)Cl)O
Method in brief: as §1

[7] = compound: C1=CC=C2C(=C1)C3=NNC4=CC=CC(=C43)C2=O
Method in brief: as §1

[8] = compound: C1CCN(C1)C(=O)NC2=CC=CC(=C2)NC3=NC=C(C(=N3)NCCC4=CN=CN4)Br
Method in brief: as §1

[9] = compound: C1CN(CCC1(CC2=CC=C(C=C2)Cl)N)C3=NC=NC4=C3C=CN4
Method in brief: as §1

Measured: log2 fold change

NOP2 isoform 4 (UniProt P46087)
Sequence of UniProt P46087 (P46087 whole entry, looked up): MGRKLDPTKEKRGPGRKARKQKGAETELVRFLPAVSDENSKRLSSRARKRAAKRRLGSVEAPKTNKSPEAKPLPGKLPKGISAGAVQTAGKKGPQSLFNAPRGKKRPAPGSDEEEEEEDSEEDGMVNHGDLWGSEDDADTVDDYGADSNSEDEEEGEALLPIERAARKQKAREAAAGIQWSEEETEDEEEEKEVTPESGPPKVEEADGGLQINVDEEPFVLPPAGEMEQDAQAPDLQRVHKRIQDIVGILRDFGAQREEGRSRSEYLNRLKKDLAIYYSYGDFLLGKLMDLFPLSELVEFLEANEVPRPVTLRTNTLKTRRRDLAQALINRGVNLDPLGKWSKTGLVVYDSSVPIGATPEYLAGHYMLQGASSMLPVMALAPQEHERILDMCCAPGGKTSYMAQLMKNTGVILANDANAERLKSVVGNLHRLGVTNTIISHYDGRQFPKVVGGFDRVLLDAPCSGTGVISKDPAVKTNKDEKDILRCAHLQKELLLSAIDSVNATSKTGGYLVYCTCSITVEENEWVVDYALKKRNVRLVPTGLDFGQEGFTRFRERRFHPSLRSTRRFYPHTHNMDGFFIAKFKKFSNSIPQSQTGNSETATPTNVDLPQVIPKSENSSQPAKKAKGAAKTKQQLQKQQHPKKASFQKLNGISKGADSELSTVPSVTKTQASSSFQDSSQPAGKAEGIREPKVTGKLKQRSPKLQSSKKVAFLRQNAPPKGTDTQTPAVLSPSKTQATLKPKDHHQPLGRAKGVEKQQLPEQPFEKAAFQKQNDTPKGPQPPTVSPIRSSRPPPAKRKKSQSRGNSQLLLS
inactive: erlotinib -0.17 | [1] -0.261 | [2] -0.349 | [3] -0.064 | [4] -0.045 | [5] 0.272 | [6] -0.255 | [7] 0.078 | [8] 0.023 | [9] 0.006

OPA1 isoform 2 (UniProt O60313)
inactive: erlotinib 0.041 | [1] 0.081 | [2] 0.031 | [3] -0.021 | [4] 0.07 | [5] 0.01 | [6] 0.126 | [7] 0.027 | [8] -0.006 | [9] 0.078

MRPS5 (UniProt P82675)
inactive: erlotinib -0.077 | [1] 0.038 | [2] 0.009 | [3] 0.193 | [4] 0.007 | [5] -0.008 | [6] 0.027 | [7] 0.158 | [8] -0.035 | [9] -0.085

OGFOD2 (UniProt Q6N063)
Sequence of UniProt Q6N063 (Q6N063 whole entry, looked up): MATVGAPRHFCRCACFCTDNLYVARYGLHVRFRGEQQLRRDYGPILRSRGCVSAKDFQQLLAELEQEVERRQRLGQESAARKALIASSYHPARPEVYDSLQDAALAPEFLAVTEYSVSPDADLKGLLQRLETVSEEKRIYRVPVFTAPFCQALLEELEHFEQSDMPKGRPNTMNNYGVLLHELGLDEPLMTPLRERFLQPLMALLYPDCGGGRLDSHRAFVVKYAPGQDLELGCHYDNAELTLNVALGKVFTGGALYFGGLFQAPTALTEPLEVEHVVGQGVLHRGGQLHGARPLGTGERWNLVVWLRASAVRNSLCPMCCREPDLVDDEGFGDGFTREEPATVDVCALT
inactive: erlotinib -0.051 | [2] -0.047 | [3] 0.011 | [4] 0.089 | [5] 0.14 | [6] 0.004 | [7] 0.041 | [8] 0.023 | [9] 0.017
active: [1] -0.283

MRPS18B (UniProt Q9Y676)
inactive: erlotinib 0.026 | [1] 0.101 | [2] -0.051 | [3] 0.124 | [4] 0.03 | [5] 0.034 | [6] 0.027 | [7] 0.119 | [8] 0.079 | [9] -0.119

OXA1L (UniProt Q15070)
inactive: erlotinib -0.014 | [1] 0.029 | [2] -0.005 | [3] 0.012 | [4] 0.01 | [5] 0.021 | [6] 0.006 | [7] -0.029 | [8] 0.012 | [9] 0.043

NDUFA12 (UniProt Q9UI09)
inactive: erlotinib -0.014 | [1] 0.011 | [2] 0.016 | [3] 0.147 | [4] 0.075 | [5] 0.001 | [6] 0.061 | [7] -0.007 | [8] 0.028 | [9] -0.031

OAT (UniProt P04181)
inactive: erlotinib 0.063 | [1] 0.099 | [2] 0.045 | [3] -0.091 | [4] 0.042 | [5] -0.151 | [6] -0.183 | [7] -0.001 | [8] -0.037 | [9] -0.023

MLX (UniProt Q9UH92)
Sequence of UniProt Q9UH92 (Q9UH92 whole entry, looked up): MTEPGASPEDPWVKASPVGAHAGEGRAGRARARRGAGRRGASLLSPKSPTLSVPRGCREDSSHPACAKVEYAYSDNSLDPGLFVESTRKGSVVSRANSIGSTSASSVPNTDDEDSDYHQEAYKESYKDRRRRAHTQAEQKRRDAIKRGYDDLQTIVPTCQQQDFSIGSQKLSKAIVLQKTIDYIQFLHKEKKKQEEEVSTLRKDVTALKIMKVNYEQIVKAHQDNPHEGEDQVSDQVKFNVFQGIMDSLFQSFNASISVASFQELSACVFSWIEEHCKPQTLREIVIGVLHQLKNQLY
inactive: erlotinib 0.038 | [1] 0.135 | [2] -0.057 | [3] 0.062 | [4] 0.032 | [5] -0.094 | [6] -0.041 | [7] -0.076 | [8] -0.012 | [9] -0.143

NAP1L1 (UniProt P55209)
Sequence of UniProt P55209 (P55209 whole entry, looked up): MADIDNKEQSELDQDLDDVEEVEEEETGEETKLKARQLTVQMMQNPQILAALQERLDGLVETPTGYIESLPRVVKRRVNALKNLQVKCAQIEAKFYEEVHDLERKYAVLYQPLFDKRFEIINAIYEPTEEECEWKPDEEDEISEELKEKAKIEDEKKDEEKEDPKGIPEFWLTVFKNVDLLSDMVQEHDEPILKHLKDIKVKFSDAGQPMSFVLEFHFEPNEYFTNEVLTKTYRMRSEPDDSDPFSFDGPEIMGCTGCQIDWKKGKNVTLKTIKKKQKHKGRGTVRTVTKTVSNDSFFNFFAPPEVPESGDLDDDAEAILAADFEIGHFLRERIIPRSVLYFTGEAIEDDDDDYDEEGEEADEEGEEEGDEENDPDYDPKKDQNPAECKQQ
inactive: erlotinib -0.021 | [1] 0.006 | [2] 0.036 | [3] 0.035 | [4] -0.048 | [5] 0.066 | [6] 0.026 | [7] -0.018 | [8] -0.02 | [9] 0.07

NUP107 (UniProt P57740)
Sequence of UniProt P57740 (P57740 whole entry, looked up): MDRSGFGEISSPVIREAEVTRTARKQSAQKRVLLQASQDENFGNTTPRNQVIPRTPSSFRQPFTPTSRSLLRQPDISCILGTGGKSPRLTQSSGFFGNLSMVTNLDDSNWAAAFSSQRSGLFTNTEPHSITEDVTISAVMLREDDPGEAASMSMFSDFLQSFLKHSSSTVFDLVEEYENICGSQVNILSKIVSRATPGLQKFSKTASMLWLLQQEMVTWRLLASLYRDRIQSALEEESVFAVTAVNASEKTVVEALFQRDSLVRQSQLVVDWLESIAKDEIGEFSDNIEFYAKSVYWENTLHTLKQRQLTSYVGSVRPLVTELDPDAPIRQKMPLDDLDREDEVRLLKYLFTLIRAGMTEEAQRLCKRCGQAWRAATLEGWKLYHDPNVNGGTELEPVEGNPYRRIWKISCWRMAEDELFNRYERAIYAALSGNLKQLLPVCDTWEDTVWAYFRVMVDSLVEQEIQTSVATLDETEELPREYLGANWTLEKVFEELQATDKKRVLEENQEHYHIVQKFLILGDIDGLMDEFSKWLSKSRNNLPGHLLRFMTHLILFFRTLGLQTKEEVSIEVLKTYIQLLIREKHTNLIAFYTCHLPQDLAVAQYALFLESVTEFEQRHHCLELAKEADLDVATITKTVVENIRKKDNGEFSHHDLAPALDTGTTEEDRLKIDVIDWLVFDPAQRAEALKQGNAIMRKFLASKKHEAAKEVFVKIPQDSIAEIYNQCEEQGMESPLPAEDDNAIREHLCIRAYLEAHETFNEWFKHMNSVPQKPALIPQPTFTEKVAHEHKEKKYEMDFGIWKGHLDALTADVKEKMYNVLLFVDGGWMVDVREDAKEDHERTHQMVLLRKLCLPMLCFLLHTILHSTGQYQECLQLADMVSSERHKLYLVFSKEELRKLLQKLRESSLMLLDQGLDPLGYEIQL
inactive: erlotinib -0.05 | [1] 0.004 | [2] -0.128 | [3] 0.063 | [4] 0.04 | [5] 0.065 | [6] -0.037 | [7] -0.192 | [8] -0.145 | [9] -0.005

NRDC isoform 2 (UniProt O43847)
inactive: erlotinib -0.016 | [1] 0.081 | [2] 0.012 | [3] -0.024 | [4] 0.021 | [5] 0.024 | [6] 0.027 | [7] 0.057 | [8] -0.046 | [9] 0.049

OSBPL8 (UniProt Q9BZF1)
inactive: erlotinib 0.243 | [1] 0.156 | [2] -0.212 | [3] 0.021 | [4] 0.005 | [5] -0.028 | [6] 0.077 | [7] -0.005 | [8] -0.048 | [9] -0.085

MNAT1 (UniProt P51948)
inactive: erlotinib 0.01 | [1] 0.04 | [2] -0.066 | [3] 0.012 | [4] -0.012 | [5] 0.008 | [6] 0.002 | [7] -0.002 | [8] -0.067 | [9] -0.01

NPEPPS (UniProt P55786)
Sequence of UniProt P55786 (P55786 whole entry, looked up): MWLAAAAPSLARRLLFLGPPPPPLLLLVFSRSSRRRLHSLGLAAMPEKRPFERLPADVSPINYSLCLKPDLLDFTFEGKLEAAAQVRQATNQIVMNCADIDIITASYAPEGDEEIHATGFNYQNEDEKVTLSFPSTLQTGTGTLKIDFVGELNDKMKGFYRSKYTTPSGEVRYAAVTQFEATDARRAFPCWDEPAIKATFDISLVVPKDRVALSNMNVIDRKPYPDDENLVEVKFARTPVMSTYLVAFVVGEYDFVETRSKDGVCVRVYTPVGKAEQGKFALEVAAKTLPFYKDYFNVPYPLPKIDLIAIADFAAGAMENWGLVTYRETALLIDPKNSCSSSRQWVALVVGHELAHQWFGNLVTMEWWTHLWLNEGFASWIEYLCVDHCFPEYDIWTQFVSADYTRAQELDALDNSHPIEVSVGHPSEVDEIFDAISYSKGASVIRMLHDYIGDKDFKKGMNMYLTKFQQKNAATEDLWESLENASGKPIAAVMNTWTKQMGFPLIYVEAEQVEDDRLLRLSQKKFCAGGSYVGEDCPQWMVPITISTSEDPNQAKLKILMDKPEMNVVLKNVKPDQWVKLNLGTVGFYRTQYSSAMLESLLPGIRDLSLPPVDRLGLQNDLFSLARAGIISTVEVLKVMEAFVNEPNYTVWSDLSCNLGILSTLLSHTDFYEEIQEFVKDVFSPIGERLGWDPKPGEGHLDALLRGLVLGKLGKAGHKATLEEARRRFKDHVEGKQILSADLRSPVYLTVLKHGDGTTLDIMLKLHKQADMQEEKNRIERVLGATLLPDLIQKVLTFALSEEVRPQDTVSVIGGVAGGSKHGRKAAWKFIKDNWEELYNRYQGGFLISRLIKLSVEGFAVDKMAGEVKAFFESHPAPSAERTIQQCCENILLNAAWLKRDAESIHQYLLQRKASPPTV
inactive: erlotinib 0.002 | [1] 0.058 | [2] 0.054 | [3] -0.027 | [4] 0.061 | [5] 0.002 | [6] 0.005 | [7] 0.035 | [8] -0.009 | [9] 0.045

NBN (UniProt O60934)
inactive: erlotinib 0.064 | [1] 0.087 | [2] 0.06 | [3] 0.033 | [4] 0.005 | [5] 0.028 | [6] 0.012 | [7] 0.002 | [8] -0.029 | [9] 0.037

NUP98 (UniProt P52948)
inactive: erlotinib 0.063 | [1] 0.01 | [2] -0.085 | [3] -0.013 | [4] -0.011 | [5] 0.035 | [6] -0.015 | [7] -0.217 | [8] -0.06 | [9] -0.012

NOL11 (UniProt Q9H8H0)
inactive: erlotinib -0.019 | [1] -0.065 | [2] 0.015 | [3] -0.007 | [4] -0.038 | [5] 0.042 | [6] 0.027 | [7] -0.005 | [8] -0.014 | [9] 0.079

MITD1 (UniProt Q8WV92)
inactive: erlotinib 0.011 | [1] -0.009 | [2] 0.148 | [3] 0.037 | [4] 0.044 | [5] 0.036 | [6] -0.015 | [7] 0.101 | [8] 0.03 | [9] -0.024

NEDD4L (UniProt Q96PU5)
inactive: erlotinib 0.014 | [1] 0.078 | [2] -0.078 | [3] 0.005 | [4] 0.016 | [5] 0.035 | [6] 0.146 | [7] 0.019 | [8] -0.026 | [9] -0.076

MSH6 (UniProt P52701)
inactive: erlotinib 0.286 | [1] 0.224 | [2] 0.096 | [3] 0.002 | [4] 0.167 | [5] 0 | [6] 0.102 | [7] 0.137 | [8] -0.095 | [9] -0.143

NDUFA7 (UniProt O95182)
Sequence of UniProt O95182 (O95182 whole entry, looked up): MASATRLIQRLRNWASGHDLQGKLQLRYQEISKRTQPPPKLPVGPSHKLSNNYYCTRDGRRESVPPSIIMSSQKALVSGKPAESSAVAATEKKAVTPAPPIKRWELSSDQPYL
inactive: erlotinib -0.001 | [1] -0.033 | [2] 0.085 | [3] 0.078 | [4] -0.003 | [5] 0.021 | [6] 0 | [7] 0.036 | [8] 0.005 | [9] 0.01

MRPS9 (UniProt P82933)
inactive: erlotinib -0.057 | [1] -0.019 | [2] -0.087 | [3] 0.137 | [4] 0.019 | [5] 0.04 | [6] 0.023 | [7] 0.043 | [8] 0.002 | [9] -0.095

NDUFB10 (UniProt O96000)
inactive: erlotinib -0.009 | [1] -0.067 | [2] 0.018 | [3] 0.03 | [4] 0.06 | [5] 0.025 | [6] -0.038 | [7] -0.021 | [8] 0.026 | [9] 0.045

NOB1 (UniProt Q9ULX3)
Sequence of UniProt Q9ULX3 (Q9ULX3 whole entry, looked up): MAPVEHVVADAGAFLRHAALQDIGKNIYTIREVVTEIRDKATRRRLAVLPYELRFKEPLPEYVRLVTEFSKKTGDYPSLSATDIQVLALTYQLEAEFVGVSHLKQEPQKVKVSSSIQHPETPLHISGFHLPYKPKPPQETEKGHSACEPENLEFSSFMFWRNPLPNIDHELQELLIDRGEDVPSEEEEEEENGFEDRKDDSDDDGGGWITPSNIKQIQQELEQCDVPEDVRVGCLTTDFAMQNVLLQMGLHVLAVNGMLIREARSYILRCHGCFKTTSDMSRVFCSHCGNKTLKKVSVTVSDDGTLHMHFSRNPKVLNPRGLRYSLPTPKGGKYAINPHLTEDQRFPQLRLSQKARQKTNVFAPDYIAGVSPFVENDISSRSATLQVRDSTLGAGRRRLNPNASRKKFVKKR
inactive: erlotinib 0.048 | [1] 0.061 | [2] -0.106 | [3] 0.017 | [4] -0.025 | [5] -0.08 | [6] 0.081 | [7] 0.053 | [8] 0.045 | [9] -0.078

NQO1 (UniProt P15559)
inactive: erlotinib -0.064 | [1] 0.037 | [2] 0.089 | [3] -0.002 | [4] -0.06 | [5] -0.005 | [6] -0.014 | [8] -0.015 | [9] 0.065
active: [7] 0.269

OPHN1 (UniProt O60890)
Sequence of UniProt O60890 (O60890 whole entry, looked up): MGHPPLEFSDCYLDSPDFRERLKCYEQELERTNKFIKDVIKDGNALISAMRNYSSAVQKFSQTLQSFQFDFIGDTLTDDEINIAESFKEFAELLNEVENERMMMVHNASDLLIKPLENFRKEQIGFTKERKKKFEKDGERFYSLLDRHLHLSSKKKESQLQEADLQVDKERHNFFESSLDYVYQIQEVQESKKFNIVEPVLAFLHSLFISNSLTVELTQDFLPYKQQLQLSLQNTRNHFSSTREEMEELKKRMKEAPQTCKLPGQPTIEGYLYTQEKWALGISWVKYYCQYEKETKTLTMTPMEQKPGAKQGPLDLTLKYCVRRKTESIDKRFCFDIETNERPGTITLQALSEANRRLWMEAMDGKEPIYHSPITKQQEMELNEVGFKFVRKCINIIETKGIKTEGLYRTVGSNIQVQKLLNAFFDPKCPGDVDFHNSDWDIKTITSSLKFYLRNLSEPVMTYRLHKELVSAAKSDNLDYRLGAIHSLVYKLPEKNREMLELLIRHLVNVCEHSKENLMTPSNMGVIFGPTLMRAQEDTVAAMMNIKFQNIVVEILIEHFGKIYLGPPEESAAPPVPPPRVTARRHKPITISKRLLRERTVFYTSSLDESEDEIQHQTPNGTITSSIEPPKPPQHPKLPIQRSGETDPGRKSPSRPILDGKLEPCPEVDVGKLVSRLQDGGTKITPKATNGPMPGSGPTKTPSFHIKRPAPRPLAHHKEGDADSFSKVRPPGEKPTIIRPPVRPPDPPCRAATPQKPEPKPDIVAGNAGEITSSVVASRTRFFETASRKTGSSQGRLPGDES
inactive: erlotinib 0.022 | [1] -0.155 | [2] 0.101 | [3] -0.009 | [4] 0.24 | [5] 0.03 | [6] -0.007 | [7] 0.039 | [8] 0.044 | [9] 0.04

NEMP1 (UniProt O14524)
inactive: erlotinib -0.003 | [1] -0.011 | [2] -0.027 | [3] 0.023 | [4] 0.049 | [5] 0.016 | [6] -0.056 | [7] -0.162 | [8] 0.068 | [9] 0.048

NASP (UniProt P49321)
inactive: erlotinib -0.018 | [1] 0.048 | [2] 0.079 | [3] -0.018 | [4] -0.02 | [5] 0.059 | [6] -0.018 | [7] -0.004 | [8] 0.001 | [9] -0.022

NCOA7 (UniProt Q8NI08)
inactive: erlotinib -0.027 | [1] 0.063 | [2] -0.047 | [3] 0.004 | [4] 0.07 | [5] -0.048 | [6] 0.014 | [7] 0.011 | [8] 0.024 | [9] 0.045
